Five compounds from PubChem BioAssay (NCATS) can be followed below.

The structures appear in SMILES notation. Results filed as inconclusive are left out. Activity calls are given as the source filed them. The call rests on the fitted dose curve; in most records, active means well fitted curve in either direction with a large enough effect (not every such curve was filed as active); inconclusive means small, poorly fitted or top-dose-only effect, or another doubt; inactive means flat fitted curve, though single readings scatter.

The assay concerns the target Mitogen-activated protein kinase 10 (Mus musculus) (UniProt Q61831). In words: JNK3 AlphaScreen Assay (AID 530).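 Further: kinase came from lysate of stimulated human HepG2 cells; signal reports phosphorylation of biotinylated GST-cJun 1-79 at Ser73 with 10 µM ATP.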 The settings on record: JNK3 lysate, c-Jun phosphorylation; series mostly up to 57.1 µM. An outline of the steps: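 qHTS format: compounds tested as titrations against IL-1beta/TNF-alpha-activated HepG2 lysate JNK3 with biotin-GST-cJun substrate and 10 uM ATP at room temperature. Loss of anti-phospho-cJun AlphaScreen signal indicates inhibition.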
For orientation: Bead proximity is the source of the signal in Alpha formats.
In the case of `CC(C)C[C@H](NC(=O)[C@@H]1O[C@H]1C(=O)O)C(=O)NCCCCN=C(N)N`, the compound was classed as inactive.
Consider `CCc1cccc2c3c([nH]c12)[C@@](CC)(CC(=O)O)OCC3`, for which the result was inactive.
With `COc1ccc(CCC(=O)c2c(O)cc(O[C@@H]3O[C@H](CO)[C@@H](O)[C@H](O)[C@H]3O[C@@H]3O[C@@H](C)[C@H](O)[C@@H](O)[C@H]3O)cc2O)cc1O`, the call was inactive.
In the case of `C[C@]1(C2CCCC2)Cc2cc(OCC(=O)O)c(Cl)c(Cl)c2C1=O`, the call was inactive.
Turning to `C=C1C[C@]23C[C@@]1(O)CC[C@H]2[C@@]12C=C[C@H](O)[C@@](C)(C(=O)O1)[C@H]2[C@@H]3C(=O)O`, the result was inactive.
